Test results: PubChem BioAssay AID1159580 (chemical genetic matrix, 2015)
In all, about 5,500 compounds went through this assay and about 2,000 (36%) were called active. Roughly 18% stayed inconclusive and do not appear here. Cut-off read from the data, not from the text of the source: active = normalized growth mostly below about 0.91 (no sharp cut-off); inconclusive = no clear call, values can overlap the other calls; inactive = mostly above about 0.92. The list shows a part of the results.

Test: chemical genetic growth profiling, strain panel (AID 1159580);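 note: tested at 20 µM; growth read once vehicle control cultures reached saturation at 30 °C; 1 = growth at the plate median or of vehicle wells; lower values mean less growth of the strain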
Conditions: growth OD
[1] = S. cerevisiae deletion strains, locus YDL101C, strain DUN1, stronger effect = lower value
[2] = S. cerevisiae deletion strains, locus YHR030C, strain SLT2, stronger effect = lower value

Measured: normalized growth

Cc1ccc(NC(=O)CC#N)c(C)c1
inactive: S. cerevisiae deletion strains, locus YAL013W, strain DEP1, stronger effect = lower value 1.01 | S. cerevisiae deletion strains, locus YBR229C, strain ROT2, stronger effect = lower value 1 | [1] 0.979 | S. cerevisiae deletion strains, locus YDL134C, strain PPH21, stronger effect = lower value 1.01 | S. cerevisiae deletion strains, locus YDR150W, strain NUM1, stronger effect = lower value 0.895 | S. cerevisiae deletion strains, locus YEL061C, strain CIN8, stronger effect = lower value 1.03 | S. cerevisiae deletion strains, locus YGR078C, strain PAC10, stronger effect = lower value 1.01 | S. cerevisiae deletion strains, locus YGR229C, strain SMI1, stronger effect = lower value 0.986 | [2] 0.959 | S. cerevisiae deletion strains, locus YHR087W, strain rtc3, stronger effect = lower value 0.995 | S. cerevisiae deletion strains, locus YJR043C, strain POL32, stronger effect = lower value 0.96 | S. cerevisiae deletion strains, locus YJR075W, strain HOC1, stronger effect = lower value 1.04 | S. cerevisiae deletion strains, locus YKL190W, strain CNB1, stronger effect = lower value 0.998 | S. cerevisiae deletion strains, locus YLR039C, strain RIC1, stronger effect = lower value 0.974 | S. cerevisiae deletion strains, locus YLR058C, strain SHM2 (second series), stronger effect = lower value 1 | S. cerevisiae deletion strains, locus YLR085C, strain ARP6, stronger effect = lower value 1.05 | S. cerevisiae deletion strains, locus YLR262C, strain YPT6, stronger effect = lower value 0.973 | S. cerevisiae deletion strains, locus YML094W, strain GIM5, stronger effect = lower value 1.04 | S. cerevisiae deletion strains, locus YMR219W, strain ESC1, stronger effect = lower value 1.02 | S. cerevisiae deletion strains, locus YMR263W, strain SAP30, stronger effect = lower value 0.998 | S. cerevisiae deletion strains, locus YMR307W, strain GAS1, stronger effect = lower value 1.03 | S. cerevisiae deletion strains, locus YNL153C, strain GIM3, stronger effect = lower value 1.01 | S. cerevisiae deletion strains, locus YNL298W, strain CLA4 (second series), stronger effect = lower value 0.988 | S. cerevisiae deletion strains, locus YNL322C, strain KRE1, stronger effect = lower value 1.01 | S. cerevisiae deletion strains, locus YNR030W, strain Alg12, stronger effect = lower value 1.02 | S. cerevisiae deletion strains, locus YOL006C, strain TOP1, stronger effect = lower value 0.951 | S. cerevisiae deletion strains, locus YPL055C, strain LGE1, stronger effect = lower value 1.1 | S. cerevisiae deletion strains, locus YPL241C, strain CIN2, stronger effect = lower value 1.03 | S. cerevisiae deletion strains, locus YPR135W, strain CTF4, stronger effect = lower value 1.01 | S. cerevisiae strains, strain wild type, stronger effect = lower value 0.976

O=C(Nc1ccc(SC(F)(F)F)cc1)Nc1ccc(Oc2cccc(C(F)(F)F)c2)nc1
active: [2] 0.769
inactive: S. cerevisiae deletion strains, locus YAR019C, strain CDC15, stronger effect = lower value 0.995 | S. cerevisiae deletion strains, locus YBL105C, strain PKC1, stronger effect = lower value 0.989 | S. cerevisiae deletion strains, locus YBR135W, strain CKS1, stronger effect = lower value 0.992 | S. cerevisiae deletion strains, locus YBR136W, strain MEC1, stronger effect = lower value 0.987 | S. cerevisiae deletion strains, locus YBR160W, strain CDC28, stronger effect = lower value 0.992 | S. cerevisiae deletion strains, locus YDL017W, strain CDC7, stronger effect = lower value 0.996 | S. cerevisiae deletion strains, locus YDL028C, strain MPS1, stronger effect = lower value 0.988 | [1] 0.997 | S. cerevisiae deletion strains, locus YDL108W, strain KIN28, stronger effect = lower value 0.993 | S. cerevisiae deletion strains, locus YDL132W, strain cdc53, stronger effect = lower value 0.995 | S. cerevisiae deletion strains, locus YDL214C, strain PRR2, stronger effect = lower value 0.941 | S. cerevisiae deletion strains, locus YDR052C, strain DBF4, stronger effect = lower value 0.996 | S. cerevisiae deletion strains, locus YDR054C, strain cdc34, stronger effect = lower value 0.994 | S. cerevisiae deletion strains, locus YDR226W, strain ADK1, stronger effect = lower value 0.987 | S. cerevisiae deletion strains, locus YDR477W, strain SNF1, stronger effect = lower value 0.982 | S. cerevisiae deletion strains, locus YER123W, strain YCK3, stronger effect = lower value 0.949 | S. cerevisiae deletion strains, locus YER133W, strain GLC7, stronger effect = lower value 0.95 | S. cerevisiae deletion strains, locus YFL009W, strain cdc4, stronger effect = lower value 0.988 | S. cerevisiae deletion strains, locus YFL029C, strain CAK1, stronger effect = lower value 0.996 | S. cerevisiae deletion strains, locus YFR003C, strain YPI1, stronger effect = lower value 0.991 | S. cerevisiae deletion strains, locus YFR019W, strain FAB1, stronger effect = lower value 0.921 | S. cerevisiae deletion strains, locus YFR028C, strain CDC14, stronger effect = lower value 0.999 | S. cerevisiae deletion strains, locus YGR040W, strain KSS1, stronger effect = lower value 0.975 | S. cerevisiae deletion strains, locus YGR052W, strain FMP48, stronger effect = lower value 0.973 | S. cerevisiae deletion strains, locus YGR092W, strain DBF2, stronger effect = lower value 0.995 | S. cerevisiae deletion strains, locus YHR079C, strain IRE1, stronger effect = lower value 0.883 | S. cerevisiae deletion strains, locus YHR082C, strain KSP1, stronger effect = lower value 1.05 | S. cerevisiae deletion strains, locus YHR205W, strain SCH9, stronger effect = lower value 0.957 | S. cerevisiae deletion strains, locus YIL147C, strain SLN1, stronger effect = lower value 0.994 | S. cerevisiae deletion strains, locus YJL095W, strain BCK1, stronger effect = lower value 0.975 | S. cerevisiae deletion strains, locus YJL128C, strain PBS2, stronger effect = lower value 0.946 | S. cerevisiae deletion strains, locus YJL157C, strain FAR1, stronger effect = lower value 0.937 | S. cerevisiae deletion strains, locus YJR016C, strain ILV3, stronger effect = lower value 1 | S. cerevisiae deletion strains, locus YJR066W, strain TOR1 (second series), stronger effect = lower value 1.02 | S. cerevisiae deletion strains, locus YJR066W, strain TOR1, stronger effect = lower value 1.02 | S. cerevisiae deletion strains, locus YKL048C, strain ELM1, stronger effect = lower value 0.972 | S. cerevisiae deletion strains, locus YKL067W, strain YNK1, stronger effect = lower value 0.956 | S. cerevisiae deletion strains, locus YKL101W, strain HSL1, stronger effect = lower value 0.949 | S. cerevisiae deletion strains, locus YKL193C, strain SDS22, stronger effect = lower value 1 | S. cerevisiae deletion strains, locus YKL203C, strain TOR2, stronger effect = lower value 0.991 | S. cerevisiae deletion strains, locus YLR113W, strain HOG1, stronger effect = lower value 0.873 | S. cerevisiae deletion strains, locus YLR133W, strain CKI1, stronger effect = lower value 0.954 | S. cerevisiae deletion strains, locus YLR403W, strain SFP1, stronger effect = lower value 0.977 | S. cerevisiae deletion strains, locus YML070W, strain DAK1, stronger effect = lower value 0.964 | S. cerevisiae deletion strains, locus YMR001C, strain CDC5, stronger effect = lower value 0.996 | S. cerevisiae deletion strains, locus YMR205C, strain PFK2 (second series), stronger effect = lower value 0.974 | S. cerevisiae deletion strains, locus YMR277W, strain FCP1, stronger effect = lower value 0.996 | S. cerevisiae deletion strains, locus YNL006W, strain LST8, stronger effect = lower value 0.989 | S. cerevisiae deletion strains, locus YNL020C, strain ARK1, stronger effect = lower value 0.947 | S. cerevisiae deletion strains, locus YNL161W, strain CBK1, stronger effect = lower value 0.984 | S. cerevisiae deletion strains, locus YNL183C, strain NPR1, stronger effect = lower value 1.01 | S. cerevisiae deletion strains, locus YNL207W, strain RIO2, stronger effect = lower value 0.996 | S. cerevisiae deletion strains, locus YNL222W, strain SSU72, stronger effect = lower value 0.991 | S. cerevisiae deletion strains, locus YNL307C, strain MCK1 (second series), stronger effect = lower value 0.884 | S. cerevisiae deletion strains, locus YOL078W, strain AVO1, stronger effect = lower value 1 | S. cerevisiae deletion strains, locus YOL136C, strain PFK27, stronger effect = lower value 0.907 | S. cerevisiae deletion strains, locus YOR061W, strain CKA2, stronger effect = lower value 0.983 | S. cerevisiae deletion strains, locus YOR119C, strain RIO1, stronger effect = lower value 1.03 | S. cerevisiae deletion strains, locus YOR231W, strain MKK1, stronger effect = lower value 0.958 | S. cerevisiae deletion strains, locus YOR329C, strain SCD5, stronger effect = lower value 0.984 | S. cerevisiae deletion strains, locus YPL031C, strain PHO85, stronger effect = lower value 0.97 | S. cerevisiae deletion strains, locus YPL153C, strain RAD53, stronger effect = lower value 0.99 | S. cerevisiae deletion strains, locus YPL204W, strain HRR25, stronger effect = lower value 0.958 | S. cerevisiae deletion strains, locus YPL209C, strain IPL1, stronger effect = lower value 0.992 | S. cerevisiae deletion strains, locus YPL256C, strain CLN2, stronger effect = lower value 0.897 | S. cerevisiae deletion strains, locus YPR025C, strain CCL1, stronger effect = lower value 0.988 | S. cerevisiae deletion strains, locus YPR106W, strain ISR1, stronger effect = lower value 0.992 | S. cerevisiae deletion strains, locus YPR111W, strain DBF20, stronger effect = lower value 0.972 | S. cerevisiae deletion strains, strain NNK1, stronger effect = lower value 0.999 | S. cerevisiae deletion strains, strain TSCII, stronger effect = lower value 1
